Common to all, as to assay: yeast three-hybrid, YBZ-1, SC-Leu-His + 0.5 mM 3-AT, 4 days
What all share (conditions): tags: N-Gal4 AD-HA kept; label: inside an RPR1-promoter hybrid RNA with tandem MS2 sites; ssRNA

The target of one test is PUM1 PUF domain R3-RTC (Homo sapiens, UniProt Q14671 828-1176, C935R;R936T;Q939C). Summed up: (§1)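 Matching RNA elements and Pumilio-1 PUF domain libraries, randomized at the three base-contacting residues of every repeat, were co-expressed from a centromeric plasmid in strain YBZ-1 (LexA–MS2 coat fusion, HIS3 reporter). The repeat regions were PCR-amplified and Illumina-sequenced from cells grown four days on SC-Leu (input) or SC-Leu-His + 0.5 mM 3-AT (selection). The interaction score is the log change in variant frequency from input to selection. It is computed in log2, with a pseudocount of 1 for absent variants.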

A further test has as its target T1, PUM1 PUF domain R6-AWG (Homo sapiens, UniProt Q14671 828-1176, N1043A;Y1044W;Q1047G).
T1 sequence: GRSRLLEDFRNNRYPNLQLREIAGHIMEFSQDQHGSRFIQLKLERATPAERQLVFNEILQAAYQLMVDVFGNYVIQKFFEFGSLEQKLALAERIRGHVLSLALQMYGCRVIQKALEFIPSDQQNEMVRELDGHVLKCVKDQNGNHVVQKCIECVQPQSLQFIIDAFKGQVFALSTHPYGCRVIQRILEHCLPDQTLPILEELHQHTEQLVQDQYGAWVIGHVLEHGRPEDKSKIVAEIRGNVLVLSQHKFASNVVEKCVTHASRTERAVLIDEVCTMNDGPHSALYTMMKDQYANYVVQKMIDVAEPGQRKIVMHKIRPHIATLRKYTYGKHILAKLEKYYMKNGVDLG
The gist of the method:
as §1

For another test, the target named is PUM1 PUF domain R8-RYD (Homo sapiens, UniProt Q14671 828-1176, N1122R;Q1126D). The gist of the method:
as §1

A further test concerns the target PUM1 PUF domain R8-LHR (Homo sapiens, UniProt Q14671 828-1176, N1122L;Y1123H;Q1126R). The gist of the method:
as §1

For the next test, the target named is PUM1 PUF domain R8-DYC (Homo sapiens, UniProt Q14671 828-1176, N1122D;Q1126C). Summed up: as §1
For another test, the target named is PUM1 PUF domain R5-CHM (Homo sapiens, UniProt Q14671 828-1176, R1008H;Q1011M). Summed up: as §1
The target in a further test is PUM1 PUF domain R2-QWL (Homo sapiens, UniProt Q14671 828-1176, N899Q;Y900W;Q903L). Summed up:
as §1

The target of the next test is PUM1 PUF domain R2-RKV (Homo sapiens, UniProt Q14671 828-1176, N899R;Y900K;Q903V). Summed up: as §1

Turning to “GGCUAGAACUAGUGGAUCCCCCGGCGCCCGGCGGCUCGAGCCCGGGUAAGUGUAAUUAGUCUGCAUGCCGCCGGGCGCCAUGCCUGCAGGUCGACUCUAGAAAACAUG”, the binding signal with PUM1 PUF domain R3-RTC is 3.59 log2 enrichment (interaction score).
As for “GGCUAGAACUAGUGGAUCCCCCGGCGCCCGGCGGCUCGAGCCCGGGUAAGUGAAAAUAGUCUGCAUGCCGCCGGGCGCCAUGCCUGCAGGUCGACUCUAGAAAACAUG”, the binding signal with PUM1 PUF domain R6-AWG was 2.57 log2 enrichment (interaction score).
With “GGCUAGAACUAGUGGAUCCCCCGGCGCCCGGCGGCUCGAGCCCGGGUAAGCGUAAAUAGUCUGCAUGCCGCCGGGCGCCAUGCCUGCAGGUCGACUCUAGAAAACAUG”, the binding signal in the test with PUM1 PUF domain R8-RYD was 4.23 log2 enrichment (interaction score); in the test with PUM1 PUF domain R8-LHR, 4.05 log2 enrichment (interaction score); with PUM1 PUF domain R8-DYC, 4.43 log2 enrichment (interaction score).
As for “GGCUAGAACUAGUGGAUCCCCCGGCGCCCGGCGGCUCGAGCCCGGGUAAGUGUAAAUAGUCUGCAUGCCGCCGGGCGCCAUGCCUGCAGGUCGACUCUAGAAAACAUG”, the values for the binding signal with PUM1 PUF domain R8-LHR and with PUM1 PUF domain R5-CHM were 2.47 log2 enrichment (interaction score) and 2.96 log2 enrichment (interaction score), respectively.
“GGCUAGAACUAGUGGAUCCCCCGGCGCCCGGCGGCUCGAGCCCGGGUAAGUGUAAAAAGUCUGCAUGCCGCCGGGCGCCAUGCCUGCAGGUCGACUCUAGAAAACAUG”: the binding signal in the test with PUM1 PUF domain R2-QWL was 5.92 log2 enrichment (interaction score); in the test with PUM1 PUF domain R2-RKV, 3.51 log2 enrichment (interaction score).
On to “GGCUAGAACUAGUGGAUCCCCCGGCGCCCGGCGGCUCGAGCCCGGGUAAGUGUAAAGAGUCUGCAUGCCGCCGGGCGCCAUGCCUGCAGGUCGACUCUAGAAAACAUG”, for which the binding signal in the test with PUM1 PUF domain R2-RKV was 4.57 log2 enrichment (interaction score).

The record behind these values is PMC8384837, “Expanding the binding specificity for RNA recognition by a PUF domain”.
